# Assay results published in PubChem BioAssay.
# Biological target: Albumin (Bos taurus) (UniProt P02769)
# Test: bovine serum albumin binders on microarray, profiling panel, artefact control for SMM control protein annotation, biochemical, small-molecule microarray, Alexa647 label, 635/667 nm fluorescence (AID 1118);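 further: score merges 667 nm emission intensity and signal-to-noise per printed compound spot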
# Details: BSA-A647 binding, fluorescence 635 nm, higher = more signal
# Albumin (Bos taurus), sequence (P02769 whole entry, looked up): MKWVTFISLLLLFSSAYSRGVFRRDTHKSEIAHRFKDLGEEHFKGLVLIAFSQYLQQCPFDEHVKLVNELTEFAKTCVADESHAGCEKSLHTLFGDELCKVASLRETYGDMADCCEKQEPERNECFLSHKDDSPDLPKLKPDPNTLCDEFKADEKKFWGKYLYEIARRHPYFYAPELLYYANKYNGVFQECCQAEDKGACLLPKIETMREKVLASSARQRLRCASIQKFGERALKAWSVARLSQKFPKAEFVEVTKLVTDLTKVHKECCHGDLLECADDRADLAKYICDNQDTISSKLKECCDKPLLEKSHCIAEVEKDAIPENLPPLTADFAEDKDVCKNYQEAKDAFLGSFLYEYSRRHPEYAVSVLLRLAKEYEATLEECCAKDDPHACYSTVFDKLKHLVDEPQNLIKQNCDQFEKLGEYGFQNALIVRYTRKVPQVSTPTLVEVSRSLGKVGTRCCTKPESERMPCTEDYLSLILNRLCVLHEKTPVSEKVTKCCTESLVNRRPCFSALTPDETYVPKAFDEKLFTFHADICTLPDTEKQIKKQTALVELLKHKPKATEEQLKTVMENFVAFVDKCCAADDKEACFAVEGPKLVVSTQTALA
row,SMILES,composite z-score
1,C[C@@H]1ON(c2ccccc2)[C@H](c2ccccc2)[C@H]1C(=O)N1C(=O)OC[C@H]1Cc1ccccc1,0.215
2,COCCCNC(=O)[C@@H]1c2ccccc2C(=O)N(c2ccc(C)cn2)[C@H]1c1ccc(CO)cc1,-0.767
3,CC(=O)NCCCC[C@@H]1NC(=O)[C@H]2C[C@@H](C(=O)NCCCCCN)[C@@H](c3cccc(OCCO)c3)N2C1=O,0.796
4,C=CCOC(=O)[C@@H]1[C@H]2C(=O)O[C@H](c3ccccc3)[C@H](c3ccccc3)N2[C@H](c2ccc(OCCOC(=O)[C@H]3C[C@H]4C(=O)N[C@@H](Cc5ccccc5)C(=O)N4[C@H]3c3cccc(OCCO)c3)cc2)[C@@]12C(=O)Nc1ccc(I)cc12,-0.868
5,O=C(Nc1cc(Br)ccc1C(=O)NCc1cccc(O)c1)c1ccccc1,0.8
6,CC(C)CCC[C@@H](C)[C@H]1CC[C@@]2(C)C3=C(CC[C@]12C)[C@@]1(C)CC[C@H](OC(=O)C(C)(C)C)C(C)(C)C1CC3 (stereo not given in full),-0.0648
7,COC(=O)[C@@]1(Cc2ccccc2)[C@H]2c3cc(C(=O)N(C)C)n(Cc4ccc(O)c(OC)c4)c3C[C@H]2CN1C(=O)c1ccccc1,0.955
8,CC(C)C[C@H]1NC(=O)[C@H](C)NC(=O)[C@@]23C(=O)N[C@@H](Cc4ccccc4)C2[C@H](C)[C@@]2(C)O[C@H]2C3/C=C/C/C=C\CNC1=O (stereo not given in full),0.876
9,NCCCCCCNC(=O)[C@H]1C[C@H]2C(=O)N3CCC[C@H]3C(=O)N2[C@H]1c1ccc(O)cc1,0.425
10,COC(=O)C(CC#Cc1ccc2c(c1)[C@]1(C(=O)N2)[C@H](c2ccc(OCCO)cc2)N2[C@H](c3ccccc3)[C@H](c3ccccc3)OC(=O)[C@H]2[C@@H]1C(=O)O)C(=O)OC,0.803
11,O=C1O[C@H](c2ccccc2)[C@H](c2ccccc2)N2[C@H]1[C@@H](C(=O)N1CCN(c3ncccn3)CC1)[C@]1(C(=O)Nc3ccc(C#CCCO)cc31)[C@H]2c1ccc(OCCO)cc1,0.612
12,NC(=O)NCC#Cc1ccc2c(c1)[C@]1(C(=O)N2)[C@H](c2ccc(OCCO)cc2)N2[C@H](c3ccccc3)[C@H](c3ccccc3)OC(=O)[C@H]2[C@@H]1C(=O)N1CCCCCCC1,0.435
13,CN(C)C(=O)[C@@]1(CCS(=O)(=O)c2ccccc2)N=C(c2ccc(OCCCO)cc2)O[C@H]1c1ccccc1CN=[N+]=[N-],0.9
14,COc1ccc(CCNC(=O)[C@@H]2c3ccccc3C(=O)N(Cc3ccccc3C(F)(F)F)[C@H]2c2ccc(CO)cc2)cc1,-0.187
15,O=C1O[C@H](c2ccccc2)[C@H](c2ccccc2)N2[C@H]1[C@@H](C(=O)NC[C@H](O)c1ccccc1)[C@]1(C(=O)Nc3ccccc31)[C@H]2c1ccccc1OCCO,0.426
16,C=C(CCCC)/C(=C/C[C@H](OC(=O)c1ccncc1)c1ccc(CO)o1)c1cc(C(=O)OC)ccc1OC,0.572
17,CCCCCCCCCCC(O)C1C=CC2C(=O)NC(=O)C2N1Nc1ccccn1 (stereo not given),0.616
18,COC(=O)[C@@]1(Cc2ccc(OC)cc2)[C@H]2c3cc(C(=O)N4CCCC4)n(Cc4ccc(C)o4)c3C[C@H]2CN1C(=O)c1ccccc1,0.963

row,SMILES,composite z-score
1,C=C(/C(=C/C[C@@H](OC(=O)c1ccncc1)c1cccc(OCCO)c1)c1cc(C(=O)OC)ccc1OC)C(C)C,0.482
2,CCOC(=O)C[C@H]1[C@H](OC(=O)Cc2ccc3c(c2)OCO3)[C@@H](NC(=O)c2ccccc2)c2cc(OCCCO)ccc2N1C(=O)c1ccccc1,-0.359
3,CCCC=C(CCC)[C@@H](NS(=O)(=O)c1ccccc1)c1ccc(C(F)(F)F)cc1,0.871
4,C=C[C@H](C)[C@H](OC(=O)Nc1ccc(SC)cc1)c1ccc(O)c2ccccc12,0.801
5,CC1(C)[C@@H]2CC(C(O)C3C=CC4C(=O)N(c5ccccc5)C(=O)C4N3Nc3ccccc3F)=C[C@@H]1C2 (stereo not given in full),0.844
6,COC(=O)c1ccc(OC)c(/C=C\CC(CCc2ccccc2)OC(=O)c2ccncc2)c1 (stereo not given),-0.805
7,O=C1C2C=CC(C(O)c3ccc(Br)cc3)N(Nc3ccccc3)C2C(=O)N1c1ccccc1 (stereo not given),0.875
8,COCCOC(=O)N1C(=O)[C@@]2(c3cc(C#Cc4ccc(OC)cc4)ccc31)[C@H](C(=O)N1CCc3cc(OC)c(OC)cc3C1)[C@H]1C(=O)O[C@H](c3ccccc3)[C@H](c3ccccc3)N1[C@@H]2c1ccc(OCCO)cc1,-0.121
9,C=CCC(OC(C)=O)[C@@H]1[C@@H](N(Cc2ccc(-c3cccc(C(F)(F)F)c3)o2)C(=O)c2cccc3ccccc23)c2cc(OCCCO)ccc2N1C(=O)c1ccc(-c2ccccc2)cc1 (stereo not given in full),-0.0913
10,CCCN1C(=O)[C@@]2(Cc3ccccc3)N=C(c3ccc(OCCCO)cc3)O[C@H]2c2ccccc21,0.508
11,O=C1c2ccccc2[C@](Cc2ccccc2I)(C(=O)NCC(F)(F)F)[C@H](c2ccc(CO)cc2)N1Cc1ccccc1,0.684
12,COc1ccc([Si](C)(C)[C@@H]2[C@@H](CC(=O)N(CCO)Cc3ccccc3)O[C@]3(C(=O)N(C)c4c(Br)cc(C)cc43)[C@H]2C)cc1,0.597
13,CCOC(=O)C[C@H]1[C@H](OC(=O)Cc2ccc3c(c2)OCO3)[C@@H](NC(=O)c2ccccc2)c2cc(OCCCO)ccc2N1C(=O)c1ccc2ccccc2n1,0.645
14,COC(=O)[C@]1(Cc2ccccc2CN=[N+]=[N-])N=C(c2ccc(OCCCO)cc2)O[C@@H]1c1ccccc1,-0.312
15,CN(C)CCCC[C@@H]1NC(=O)[C@H]2C[C@@H](C(=O)NCCCCCCNC(=O)CS)[C@@H](c3ccc(O)cc3)N2C1=O,0.468
16,O=C(O)[C@]1(CCS(=O)(=O)c2ccccc2)N=C(c2ccc(OCCCO)cc2)O[C@@H]1c1ccccc1,0.815
17,C=CCC(OC(C)=O)[C@@H]1[C@@H](N(Cc2cccc3ccccc23)C(=O)c2ccc(C)cc2)c2cc(OCCCO)ccc2N1C(=O)c1ccc2ccccc2c1 (stereo not given in full),-0.0007
